# From PubChem BioAssay
# Shown are actives, neighbours in structure and some others; about 12% of the full set was active somewhere.
# Pf growth 96h: inhibits malaria parasite growth, 96 h. AID 504834. Potency, µM (doses to about 28.7 µM), for inactives: at the highest dose activity change, negative = inhibition, usual class: inhibitors. P. falciparum luciferase reporter growth, 96 h. hit rate 6.9% among 320,000; also: % is scaled to controls: 0 for no effect and ±100 for the full control effect
#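 Two parasite generations (96 h, 37 C, 5% CO2) of compound exposure in infected erythrocytes (0.05% parasitemia, 2% hematocrit). Luciferase-reporter P. falciparum; decreased luminescence indicates inhibited growth, aimed at apicoplast-acting delayed death.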
# AmpC inh no detg: blocks E. coli AmpC beta-lactamase in detergent-free assay; P00811; Potency, µM (highest dose often 57.1 µM), inactives show at the highest dose activity change, negative = inhibition, most hits filed as inhibitors; AmpC nitrocefin hydrolysis, absorbance 480 nm, 0.0001% Triton; hit rate 0.52% among 330,000;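 also: plate controls were no compound for no effect and no enzyme for full effect; nearly all actives have a fitted effect of over 20% in size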
# Target sequence (P00811 whole entry, looked up): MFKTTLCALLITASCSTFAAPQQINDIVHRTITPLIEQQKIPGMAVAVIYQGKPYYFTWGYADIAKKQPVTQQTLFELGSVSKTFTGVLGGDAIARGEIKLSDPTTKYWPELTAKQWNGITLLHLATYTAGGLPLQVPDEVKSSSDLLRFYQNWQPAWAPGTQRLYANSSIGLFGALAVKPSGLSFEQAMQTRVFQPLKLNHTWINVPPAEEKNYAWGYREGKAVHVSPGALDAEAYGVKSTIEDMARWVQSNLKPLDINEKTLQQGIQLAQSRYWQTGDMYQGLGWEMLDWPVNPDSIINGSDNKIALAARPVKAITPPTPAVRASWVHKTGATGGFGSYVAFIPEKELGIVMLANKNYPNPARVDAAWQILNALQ
#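 20 mM phosphate pH 7.0 + 0.01% (detergent screen) or 0.0001% Triton X-100; 5.3 nM AmpC reagent; cpd preinc 15 min RT; nitrocefin (800 uM stock) to start; A480 q20 s × 4 min; Activity was normalised to no-enzyme and no-compound control wells.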
# Sm TGR block: S. mansoni TGR enzyme inhibition; Q962Y6; purified TGR, DTNB reduction, TNB absorbance 405 nm; Potency, µM (top dose mostly 114 µM), without a hit: at the top dose activity change, negative = inhibition, usual class: inhibitors; hit rate 3% among 360,000; also: % is scaled to controls: 0 for no effect and ±100 for the full control effect; nearly all actives have a fitted effect of over 60% in size
#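 TGR 20 nM + NADPH 100 uM (dispensed conc.), cpd preinc 15 min RT; start with NADPH (500 uM addition) then DTNB (15 mM addition). Kinetic TNB absorbance, 405 nm filter. Four-parameter Hill fit across titration.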
# AmpC inh detg: blocks E. coli AmpC beta-lactamase in detergent assay; P00811; AmpC hydrolysis of nitrocefin, absorbance 480 nm, 0.01% Triton; Potency, µM (doses to about 114 µM), inactives show top-dose activity change, negative = inhibition, actives largely listed as inhibitors; hit rate 0.041% among 370,000; AID 485294;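 also: 0% = no-compound wells and -100% = no-enzyme wells; nearly all actives have a fitted effect of over 25% in size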
#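 20 mM phosphate pH 7.0 + 0.01% (detergent screen) or 0.0001% Triton X-100; 5.3 nM AmpC reagent; cpd preinc 15 min RT; nitrocefin (800 uM stock) to start; A480 q20 s × 4 min; Activity was normalised to no-enzyme and no-compound control wells.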
# Pf growth 48h: P. falciparum growth inhibition at 48 hours (one generation); P. falciparum luciferase growth in erythrocytes, 48 h; Potency, µM (top dose mostly 28.7 µM), for inactives: at the top dose activity change, negative = inhibition, actives largely listed as inhibitors; hit rate 5.9% among 310,000; AID 504832; also: % is scaled to controls: 0 for no effect and ±100 for the full control effect
#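 Parasite viability was followed by luminescence of a genomically integrated firefly luciferase. Cultures held 0.1% parasitemia at 2% hematocrit (final), incubated under 5% CO2 at 37 C.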
# SARS PLpro yeast: SARS-CoV PLP inhibition in yeast; S. cerevisiae expressing SARS-CoV PLpro, growth rescue; AID 485353; hit rate 0.19% among 330,000; Potency, µM (top dose mostly 32.9 µM), for the others: top-dose activity, positive = growth rescue, usual class: activators; calls by dose curve; also: 0% is about no effect; nearly all actives have a fitted effect of over 55% in size
# * hit, by the source's call; u = inconclusive; x = no result given; [ ] = another dose, or the depositor's remark. Unless noted, calls follow the shape of the dose curve; as a rule, active = well fitted curve in the direction sought with a large enough effect; inconclusive = small, poorly fitted or top-dose-only effect, or another doubt; inactive = no such curve, though single readings can be large; an effect the other way counts as inactive or inconclusive. Potency is read from the fitted curve at half-maximal effect.
SMILES,Pf growth 96h,AmpC inh no detg,Sm TGR block,AmpC inh detg,Pf growth 48h,SARS PLpro yeast
Cc1nc2cc(-c3cccc(F)c3)nn2c(C)c1CCC(=O)NCCc1ccccc1,x,x,22.4µM*,-3.9%,x,x
CC(C)N(C(=O)[C@H]1C[C@H](CC(=O)NCCCn2ccnc2)C(=O)N2CCc3c([nH]c4cc(CCC(=O)N(C)C)ccc34)[C@]12C)C(C)C,x,88.4%,x,x,x,-15.4%
COc1ccccc1NC(=O)c1c(NCc2ccc(C)o2)sc2c1CCC(C)C2 (stereo not drawn),x,x,31.6µM*,17.0%,x,x
CCOC(=O)c1ccccc1NC(=O)CSc1nc(=O)[nH]c2c1CCC2,x,x,9.4%,-0.6%,x,x
COc1ccc(S(=O)(=O)Nc2ccccc2Cl)cc1NC(C)=O,10.0%,-12.5%,0.7%,-9.6%,-12.6%[5.75 µM],0.1%
COc1ccc(S(=O)(=O)CC(=O)c2cc3cc(Br)ccc3oc2=O)cc1,-35.5%,28.2µM*,-35.3%,1.5%,8.4%,-5.6%
c1ccc2oc(N3CCNCC3)nc2c1,-26.2%,-2.2%,-0.6%[11.4 µM],-15.3%,x,-1.4%
CC(C(=O)N1c2ccccc2CC1C)N1CCN(S(=O)(=O)c2ccccc2F)CC1 (stereo not drawn),u,96.3%,-8.6%,-2.4%,13.1µM*,-2.8%
CCN(C(=O)c1ccc(C(C)(C)C)cc1)c1nnc(Cn2nnc3ccccc32)s1,119.9%,12.3%,7.1%,u,10.4µM*,-12.7%
Cc1cc(=O)n2c(C(=O)Nc3ccc(F)c(Cl)c3)c(C(=O)Nc3cccc(C)c3C)sc2n1,x,x,2.0%,-2.7%,x,x
Cc1cc(S(=O)(=O)Nc2ccc(-c3ccc(N4CCCCC4)nn3)cc2)c(C)cc1Cl,x,x,-8.8%,6.4%,x,x
CCCC(C)C(=O)Nc1nnc(CCc2ccccc2)s1 (stereo not drawn),u,-7.7%,-16.3%,-7.2%,0.0%,20.6%
CCCNc1nc2ccccc2c(=O)[nH]1,u,-14.6%,-0.9%,-0.2%,-25.8%,1.8%
Cc1cccc(Cn2c(C(C)O)nc3ccccc32)c1 (stereo not drawn),u,6.4%,0.4%,-12.3%,-8.7%,1.0%
CCOC(=O)c1[nH]c(C)c(C(=O)NCc2ccco2)c1C,2.9%,-16.8%,-3.0%,-1.8%,16.7%,-8.8%
O=C(NNc1nc(-c2ccc(Br)cc2)cs1)c1ccco1,-28.9%,-24.2%,x,1.3%,1.65µM*,0.8%
O=C(Nc1ccccc1C(=O)Nc1ccccc1C(=O)NCc1ccco1)c1ccco1,x,-32.6%,u,1.2%,8.28µM*,-2.9%
COC(=O)c1nc2n(n1)C(c1ccc(OC)c(OC)c1OC)C1=C(CCCC1=O)N2 (stereo not drawn),8.0%,-22.6%,13.8%,u,u,-4.5%
COCCNC(=S)NN=C1CCCCC1,7.1%[5.75 µM],-15.2%,-19.8%,-9.9%,-2.0%,8.3%
CCOc1cc(CNC(=O)c2ccc3c(c2)N(C)C(=O)C2CCCCN32)cc(OCC)c1OCC (stereo not drawn),x,x,4.8%,21.8%,x,x
C=C(C)CSc1cc(C)nc2c(-c3ccccc3)c(C)nn12,10.4µM*,24.5%,u,9.3%,6.57µM*,-2.6%
CCN(CC)S(=O)(=O)c1cccc(-c2nnc(SC(C)C(=O)NCCC3=CCCCC3)o2)c1 (stereo not drawn),9.9%,34.6%,-21.2%,0.7%,u,-9.9%
COc1ccc(NC(=O)c2ncoc2-c2ccco2)cc1Cl,x,x,-6.0%,0.8%,x,x
Cc1oc(-c2ccccc2F)nc1CS(=O)(=O)CC(=O)N1CCN(Cc2ccccc2)CC1,u,195.5%,12.6µM*,-19.1%,-24.5%,5.9%
COc1ccccc1NC(=O)CCN1C(=O)C2CC=CCC2C1=O (stereo not drawn),u,-4.8%,-13.6%,u,29.6%,-1.8%
SMILES,Pf growth 96h,AmpC inh no detg,Sm TGR block,AmpC inh detg,Pf growth 48h,SARS PLpro yeast
O=S(=O)(Nc1cccc(-c2ccc(N3CCCCCC3)nn2)c1)c1ccccc1Cl,u,2.51µM*,2.6%,-10.8%,25.8%,-0.1%
N#Cc1cc(-c2ccccc2)nc(NN)n1,10.4µM*,-37.8%,4.8%,9.5%,u,-2.1%
CCOC(=O)C1=C(N)Oc2cc(O)ccc2C1c1ccc([N+](=O)[O-])cc1 (stereo not drawn),u,-44.7%,5.1%,9.4%,9.28µM*,-3.1%
Cc1ccc(NC(=O)Cn2c(=O)nc(-c3ccccc3F)c3cc(Cl)ccc32)c(Br)c1,x,x,0.2%,21.5%,x,x
CCN(c1ccc(OC)cc1)S(=O)(=O)c1ccc2[nH]c3c(c2c1)CCCCC3,x,x,-6.7%,0.7%,x,x
CC1=C(C(=O)OCc2ccc3c(c2)OCO3)C(c2ccccc2OCc2ccccc2)NC(=O)N1 (stereo not drawn),x,-21.7%,-12.3%,2.3%,10.4µM*,0.2%
O=C(CC12CC3CC(CC(C3)C1)C2)NC(=S)NCc1ccco1,u,-8.4%[2.29 µM],-23.9%,-6.2%,13.1µM*,-4.1%
CCN(CC)C1=CC(=[N+]2CCCC2)CC(C)(C)C1,0.37µM*,-9.9%,-28.8%,u,1.31µM*,u
Cc1cc(Cl)ccc1OCCCC(=O)N1CCN(C(=O)c2ccco2)CC1,u,80.8%,50.1µM*,-15.3%,-4.1%,-3.3%
Cc1ccc(N(CC(=O)Nc2ccccc2-c2ccccc2)S(=O)(=O)c2ccccc2)cc1,6.57µM*,-18.5%,3.6%,u,u,13.8%
CCN(CC)S(=O)(=O)c1cccc(C(=O)NC(Cc2c[nH]c3ccccc23)c2nnc3n2CCC3)c1 (stereo not drawn),8.28µM*,173.6%,-11.3%,-6.4%,9.28µM*,7.2%
Cc1c(O)ccc2c(CN3CCN(C/C=C/c4ccccc4)CC3)cc(=O)oc12,u,-20.4%,-25.1%,1.3%,2.62µM*,0.2%
Cc1ccc(N/N=C2/CCCNC2=O)cc1,88.7%,-14.8%,31.6µM*,-13.9%,24.4%,1.0%
COc1ccc(Cl)cc1NC(=O)Cn1c(=O)n2nc(-c3ccccc3)nc2c2ccccc21,x,x,-0.2%,-4.6%,x,x
C[C@]12CC[C@H]3c4ccc(O)cc4CC[C@@H]3[C@H]1CC[C@@H]2OC(=O)CCC1CCCC1,13.5µM*,x,x,x,16.9µM*,x
N#CC1=C2SCN(Cc3ccco3)CN2C(=O)CC1c1c(F)cccc1Cl (stereo not drawn),77.7%,-29.6%,44.7µM*,-10.5%,x,-0.4%
O=S(=O)(c1ccc(Cl)cc1)c1ccccn1,-0.2%,-20.2%,-8.1%,-11.0%,5.8%,2.7%
COCCN1CCC(CNCc2cn[nH]c2-c2ccc(C)c(C)c2)C1 (stereo not drawn),-8.3%,76.9%,-12.8%,6.6%,u,-2.4%
CC1=C(C(=O)OC2CCCCC2)C(c2cccnc2)n2nnnc2N1 (stereo not drawn),1.6%,6.1%,-2.0%,-10.8%,13.0%,-2.7%
Cc1ccc(NC2CCCN(C(=O)c3cccc4nccnc34)C2)cc1C (stereo not drawn),62.1%,18.1%,-31.5%,6.0%,-15.1%,17.4%
Cc1cccc(Cn2c(COc3ccccc3)nc3ccccc32)c1,x,x,-1.8%,0.6%,x,x
